ELG1 genotoxic = inducers of genotoxicity in HEK293T ELG1-luciferase cells | HEK293T ELG1-luciferase reporter, luminescence, 16 h | Potency, µM (series often up to 46 µM), for inactives: at the top dose activity change, positive = activation, actives largely listed as activators | hit rate 1.3% among 330,000 | AID 504466; further: % of control where 0% means no effect; nearly all actives have a fitted effect of over 60% in size
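HEK293T cells expressing luciferase-tagged ELG1 were treated with compound or DMSO for 16 hr at 37°C. Luciferase activity was then read after 30 min with ONE-Glo at room temperature; rising signal flags genetic stress.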
FLuc counter = inhibits or activates purified firefly luciferase, miR-21 counter-screen | P08659 | purified FLuc, Km substrates, luminescence inhibition | Potency, µM (titrated, usually from 57.5 µM), without a hit: top-dose activity change, negative = inhibition, hits mostly inhibitors | hit rate 6.9% among 360,000 | AID 588342;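 further: plate controls were vehicle for no effect and reference inhibitor for full effect; nearly all actives have a fitted effect of over 55% in size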
Target sequence (P08659 whole entry, looked up): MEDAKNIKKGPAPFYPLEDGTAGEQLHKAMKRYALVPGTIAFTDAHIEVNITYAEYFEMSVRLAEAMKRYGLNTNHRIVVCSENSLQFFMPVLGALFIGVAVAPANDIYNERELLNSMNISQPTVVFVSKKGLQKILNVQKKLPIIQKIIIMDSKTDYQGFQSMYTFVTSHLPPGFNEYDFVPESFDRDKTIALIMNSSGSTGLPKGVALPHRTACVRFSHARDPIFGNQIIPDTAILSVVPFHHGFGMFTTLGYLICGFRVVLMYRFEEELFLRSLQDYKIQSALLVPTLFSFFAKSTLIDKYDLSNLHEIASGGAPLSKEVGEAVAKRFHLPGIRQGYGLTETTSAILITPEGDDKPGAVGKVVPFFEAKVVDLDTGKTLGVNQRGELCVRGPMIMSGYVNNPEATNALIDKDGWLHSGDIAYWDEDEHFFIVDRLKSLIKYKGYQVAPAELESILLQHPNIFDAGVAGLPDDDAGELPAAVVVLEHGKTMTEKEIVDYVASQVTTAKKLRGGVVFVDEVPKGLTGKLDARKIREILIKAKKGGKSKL
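Biochemical qHTS of compounds, final roughly 60 µM downward over six points, against 10 nM purified firefly luciferase using Km concentrations of substrates (10 uM D-luciferin, 10 uM ATP) in Tris acetate pH 7.5 buffer; luminescence output.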
KinaseGlo FLuc = blocks Kinase-Glo luciferase, a counter-screen artifact | Potency, µM (series often up to 38.3 µM), for inactives: at the highest dose activity change, negative = inhibition, most hits filed as inhibitors | hit rate 0.28% among 200,000 | Q27757 | Kinase-Glo luciferase, ATP luminescence, 8 min; further: on the % scale 0 is the no-effect control and ±100 the full control effect; nearly all actives have a fitted effect of over 60% in size
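Kinase-Glo luciferase light output from ATP and luciferin was measured with 10 uM ATP, within the enzyme's linear range. Buffer: 50 mM imidazole pH 7.2, 50 mM KCl, 7 mM MgCl2, 0.01% Tween 20, 0.05% BSA; luminescence read after 8 min at ambient temperature.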
SMN2 splice up = increases expression of the SMN2 splice variant; AID 1458; HEK293 SMN2-luciferase splicing reporter, luminescence, 30-36 h; hit rate 2.8% among 210,000; Potency, µM (series often up to 46.1 µM), for inactives: at the highest dose activity change, positive = activation, most hits filed as activators; further: % of control where 0% means no effect; nearly all actives have a fitted effect of over 55% in size
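HEK293 cells carry an SMN2 […]–luciferase reporter in which exon 7 inclusion puts luciferase in frame. Cells were plated 10-12 h before compound addition, then incubated 30-36 h at 37C. ONE-Glo luminescence was read; sodium butyrate at 4.5 mM final served as control.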
NPC1 prom act = NPC1 promoter activation. Huh7 NPC1 promoter luciferase reporter, 24 h. Potency, µM (highest dose often 9.22 µM), for inactives: top-dose activation, hits mostly activators. hit rate 2.4% among 320,000. AID 485313; further: % of control where 0% means no effect; nearly all actives have a fitted effect of over 60% in size
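In 1536-well qHTS, Huh7 cells harboring an NPC1 promoter–luciferase construct received compound for 24 h; activation was quantified by luminescence following luciferase reagent addition.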
Rab9 promoter act = activates the Rab9 promoter | Huh7 Rab9 promoter-luciferase reporter, luminescence, 24 h | Potency, µM (top dose mostly 9.22 µM), for the others: at the top dose activation, negative = inhibition, hits mostly activators | hit rate 2.8% among 320,000 | AID 485297; further: % of control where 0% means no effect; nearly all actives have a fitted effect of over 60% in size
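Cells were plated at 1500 per well in reduced-serum medium with 10% FBS and left 2 h. Compound in DMSO was then added for 24 h at 37 °C. Reporter signal was read by luminescence after 10 min with luciferase detection reagent.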
* = called active by the depositor; ? = inconclusive; nt = no result given; [ ] = another dose, or the depositor's remark. Most compounds without a hit are left out; they make up all but 7.5% or so of the library. The call rests on the fitted dose curve; in most records, active means well fitted curve in the direction sought with a large enough effect; inconclusive means small, poorly fitted or top-dose-only effect, or another doubt; inactive means no such curve, though single readings can be large; an effect the other way counts as inactive or inconclusive. Potency means the concentration at half of the fitted maximal effect.

SMILES | ELG1 genotoxic | FLuc counter | KinaseGlo FLuc | SMN2 splice up | NPC1 prom act | Rab9 promoter act
COC(=O)CSc1nc2cc(OC)ccc2cc1C#N | 1.46µM* | 9.53µM* | nt | nt | 1.41µM* | 1.41µM*
Cc1ccc(-c2ccc(C(=O)O)[nH]2)cc1 | 14.6% | 19µM* | -1.3% | -6.9% | -0.2% | -0.1%
COCCNc1nc(-c2cc3ccccc3o2)cs1 | ? | 1.51µM* | 2.8% | 3.16µM* | 1.58µM* | 1µM*
COC(=O)C1=C(C)NC(C)=C(C(=O)OC)C1C(=O)OCC(=O)N1CCCCC1C (stereo not given) | -4.8% | 3.3% | nt | nt | 0.8% | -1.6%
NC(=O)c1ccsc1NC(=O)c1ccc(N2CCCC2=O)cc1 | 1.64µM* | 3.01µM* | ? | 17.8µM* | 2.24µM* | 0.631µM*
[O-]/[N+](=N\O)c1ccccc1 | nt | nt | nt | -16.1% | nt | nt
O=C(Nc1ccc(N2CCCC2)c(Cl)c1)c1ccc(Br)o1 | ? | 5.36µM* | -7.1% | 11.2µM* | 3.55µM* | 2.82µM*
Nc1cc2nc[nH]c2cc1N | 18.8% | 15.1µM* | -10.2% | 3.3% | -7.0% | 11.2%
CN(C)C(=O)COc1ncnc2sc(-c3ccccc3)cc12 | ? | ? | nt | nt | 21.1% | 27.1%
COc1ccc(N2CCN(C(=O)Nc3cccc(C(F)(F)F)c3)CC2)cc1 | -2.5% | 0.8% | -5.3% | -26.3% | 1.6% | -3.5%
O=C(O)CNC(=O)c1ccccc1 | -5.6% | 0.6% | -2.8%[39.9 µM] | nt | 1.9% | -7.2%
CC(C)(C)c1ccc(C(=O)n2cnc3ccccc32)cc1 | 11.1% | 3.38µM* | nt | nt | -1.0% | 2.0%
CC(CNC(=O)Cn1c(-c2cccs2)cc2ccccc21)c1ccccc1 (stereo not given) | nt | 1.3% | nt | nt | nt | nt
COc1ccc(C(=O)COC(=O)c2ccc3c(c2)OCCO3)c(OC)c1 | 13.9% | 12µM* | nt | nt | -2.1% | 23.1%
CC(=O)c1ccc(NCC2COc3ccccc3O2)c([N+](=O)[O-])c1 (stereo not given) | ? | 16.9µM* | -1.5% | 5.62µM* | 2.82µM* | 1.12µM*
C/C(=N\Nc1ccc(F)cc1F)c1ccccc1O | ? | 19µM* | 1.0% | 6.9% | 1.5% | 12.1%
Cc1ccccc1OCC(=O)NCCCNC(=O)c1cccnc1 | 21.9% | 1.2% | nt | nt | -0.6% | 0.4%
COc1cccc(C(=O)Nc2ccc(C(=O)c3ccncc3)cc2)c1 | -10.0% | ? | nt | nt | -3.5% | -21.0%
CCN(CC)c1ccc(C=Nc2ccc(C)cc2C)c(O)c1 | 9.3% | 3.38µM* | 1.6% | nt | 27.5% | ?
CC(=O)c1c(C)[nH]c(C(=O)NCCc2cccc(C)c2)c1C | 5.7% | 16.9µM* | 2.2% | 11.2% | ? | ?
COc1cccc(CNC(=O)C2CCN(c3nnc(N4CCCC4=O)s3)CC2)c1 | 0.9% | 0.2% | nt | nt | -5.0% | 0.6%
O=C(Nc1ccc(C(=O)c2ccc(C(=O)O)c(C(=O)O)c2)cc1)c1ccccc1 | -8.6% | 10.7µM* | nt | nt | 1.5% | 15.4%
COc1cccc(-c2nn(-c3ccccc3)cc2C(=O)O)c1 | 2.0% | ? | -0.5% | -18.2% | -3.7% | -7.1%
COc1ccc(-c2nc3c4ccccc4[nH]c(=O)n3n2)cc1 | nt | 8.49µM* | 9.2% | 5.6% | nt | nt
Cc1cc(N2CCC(C)CC2)n2nc(C)c(-c3ccccc3)c2n1 | -8.5% | -9.7% | -0.7% | -19.9% | -3.1% | -7.5%
CC(=O)Nc1ccccc1C(=O)C(=O)Nc1ccc(C)c(C)c1 | ? | ? | 1.6% | 17.8µM* | 2µM* | 0.891µM*
Fc1ccc(Nc2ncnc3sccc23)cc1 | -1.6% | ? | nt | nt | 0.3% | 12.3%
COC(=O)c1sccc1NC(=O)Nc1cc(OC)ccc1OC | 3.4% | -0.5% | nt | nt | 0.3% | 5.3%

High-throughput results (PubChem)
